Data as given in PubChem BioAssay (EPA / NIEHS).
Inconclusive results are not listed. Active and inactive are the calls of the source. Rule for the calls, unless noted: active = hit-call score of the fitted dose curve at least 0.9, where 1 is the maximum; inconclusive = response in the unintended direction; inactive = score below 0.9.

What was measured:
[1] = target: Estrogen receptor beta (Homo sapiens) (UniProt Q92731); assay: OT_ER_ERbERb_1440: Odyssey Thera (OT) 24-hour HEK293T Protein-Complementation Assay for Estrogen Receptor-beta/-beta Homodimer (AID 2283380);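 note: fluorescence gain from ER beta LBD homodimer complementation read by laser scanning cytometry; scored as signal increase over DMSO baseline for both agonists and antagonists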
Sequence of Estrogen receptor beta (Homo sapiens) (Q92731 whole entry, looked up, the tested form may be a part): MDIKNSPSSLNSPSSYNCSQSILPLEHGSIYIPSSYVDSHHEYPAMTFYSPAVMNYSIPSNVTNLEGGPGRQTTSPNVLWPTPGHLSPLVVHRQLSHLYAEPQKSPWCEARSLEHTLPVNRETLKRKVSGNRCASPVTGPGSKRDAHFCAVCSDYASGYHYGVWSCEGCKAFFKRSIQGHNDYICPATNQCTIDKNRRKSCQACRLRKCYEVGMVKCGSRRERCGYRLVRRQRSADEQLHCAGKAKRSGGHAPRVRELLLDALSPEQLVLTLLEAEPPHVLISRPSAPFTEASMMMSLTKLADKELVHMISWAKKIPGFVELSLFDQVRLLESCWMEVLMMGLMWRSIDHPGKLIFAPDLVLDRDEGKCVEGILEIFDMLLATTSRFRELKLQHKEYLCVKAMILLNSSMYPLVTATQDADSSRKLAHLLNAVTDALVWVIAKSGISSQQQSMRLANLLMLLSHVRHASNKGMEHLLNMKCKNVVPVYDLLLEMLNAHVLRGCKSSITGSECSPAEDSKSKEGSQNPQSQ
How it was run: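 HEK293T cells stably expressing human ER-beta LBD (aa 310-547) PCA homodimer pair, dosed 24 h; formaldehyde-fixed, Draq5-stained. Readout: increase in nuclear (agonist) or nuclear plus cytoplasmic (antagonist) fluorescence intensity versus DMSO, gain-of-signal fitting.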

[2] = target: Estrogen receptor (Homo sapiens) (UniProt P03372); assay: OT_ERa_GFPERaERE_0480: Odyssey Thera (OT) 8-hour HeLa Transcription Induction Assay for Estrogen Receptor (AID 2283381; active = hit-call score of the fitted dose curve at least 0.9, where 1 is the maximum; inactive = score below 0.9)
Sequence of Estrogen receptor (Homo sapiens) (P03372 whole entry, looked up): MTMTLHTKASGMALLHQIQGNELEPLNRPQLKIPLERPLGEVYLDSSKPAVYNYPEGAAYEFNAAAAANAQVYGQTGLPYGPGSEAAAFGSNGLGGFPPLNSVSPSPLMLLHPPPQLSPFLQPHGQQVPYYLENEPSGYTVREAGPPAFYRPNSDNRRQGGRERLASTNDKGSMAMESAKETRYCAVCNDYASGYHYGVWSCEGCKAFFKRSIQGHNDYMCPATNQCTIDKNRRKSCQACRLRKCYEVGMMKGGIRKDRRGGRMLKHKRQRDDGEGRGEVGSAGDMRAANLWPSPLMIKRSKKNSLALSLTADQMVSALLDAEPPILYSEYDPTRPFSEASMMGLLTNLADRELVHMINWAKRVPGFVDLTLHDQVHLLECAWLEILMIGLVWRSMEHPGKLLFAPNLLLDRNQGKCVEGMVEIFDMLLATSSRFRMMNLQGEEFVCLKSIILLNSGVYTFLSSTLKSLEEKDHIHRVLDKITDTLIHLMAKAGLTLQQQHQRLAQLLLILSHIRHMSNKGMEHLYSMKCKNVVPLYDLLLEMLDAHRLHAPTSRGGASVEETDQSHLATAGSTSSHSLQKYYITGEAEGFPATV
How it was run: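 Fluorescence microscopy with high-content image analysis measures ERE-driven GFP induction in HeLa cells at 8 h post-dose. Increases fitted against DMSO baseline.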

[3] = target: Agonist Androgen Response Element (ARE), AR (gene 367) (UniProt P10275); assay: OT_AR_ARELUC_AG_1440: Odyssey Thera (OT) 24-hour CHO-K1 Luciferase Assay for Agonist Androgen Response Element (ARE) (AID 2283379)
Sequence of Agonist Androgen Response Element (ARE), AR (gene 367) (P10275 whole entry, looked up): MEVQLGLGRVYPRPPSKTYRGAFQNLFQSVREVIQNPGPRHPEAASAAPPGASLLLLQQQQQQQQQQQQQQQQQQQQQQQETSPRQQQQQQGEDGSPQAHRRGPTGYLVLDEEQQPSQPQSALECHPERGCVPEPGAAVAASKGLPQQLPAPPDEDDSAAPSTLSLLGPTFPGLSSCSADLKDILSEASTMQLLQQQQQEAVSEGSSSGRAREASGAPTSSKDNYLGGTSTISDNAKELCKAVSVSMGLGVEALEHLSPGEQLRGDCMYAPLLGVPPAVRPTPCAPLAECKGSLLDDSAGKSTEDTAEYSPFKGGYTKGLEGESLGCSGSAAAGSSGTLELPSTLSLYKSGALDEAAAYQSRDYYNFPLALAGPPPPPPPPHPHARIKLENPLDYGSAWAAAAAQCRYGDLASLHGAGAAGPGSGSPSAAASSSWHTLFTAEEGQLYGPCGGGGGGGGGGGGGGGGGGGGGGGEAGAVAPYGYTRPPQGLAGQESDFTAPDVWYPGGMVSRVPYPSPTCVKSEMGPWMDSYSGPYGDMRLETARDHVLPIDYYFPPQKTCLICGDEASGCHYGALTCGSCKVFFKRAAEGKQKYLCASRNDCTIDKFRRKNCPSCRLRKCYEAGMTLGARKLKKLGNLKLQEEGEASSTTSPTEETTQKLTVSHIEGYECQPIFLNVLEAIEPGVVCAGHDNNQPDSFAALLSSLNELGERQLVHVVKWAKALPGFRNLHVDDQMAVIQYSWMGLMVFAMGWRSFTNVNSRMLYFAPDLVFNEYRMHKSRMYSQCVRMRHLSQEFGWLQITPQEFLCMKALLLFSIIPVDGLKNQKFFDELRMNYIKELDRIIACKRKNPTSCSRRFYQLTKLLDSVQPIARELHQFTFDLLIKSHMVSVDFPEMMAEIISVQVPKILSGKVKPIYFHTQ
How it was run: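 Luminescence increase above DMSO, read after a 24 h compound treatment of CHO-K1 cells expressing an androgen response element luciferase reporter, gives the single primary endpoint; concentration-response fitting used the positive direction.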

Compound | outcome [1] | outcome [2] | outcome [3] | AC50 [2]
CCOCN(C(=O)CCl)c1c(C)cccc1CC | inactive | inactive |  | 
Cc1[nH]c(=O)n(C(C)(C)C)c(=O)c1Cl |  | inactive | inactive | 
O=[N+]([O-])c1c(Cl)c(Cl)c(Cl)c(Cl)c1Cl | inactive | inactive |  | 
CCOC1Oc2ccc(OS(C)(=O)=O)cc2C1(C)C (configuration not stated) | inactive |  | inactive | 55.4 µM (active)
CN1CSC(=S)N(C)C1 | inactive | inactive |  | 
COP(=O)(OC)OC=C(Cl)Cl | inactive | inactive |  | 
CCC(C)(NC(=O)c1cc(Cl)c(C)c(Cl)c1)C(=O)CCl (configuration not stated) | inactive |  |  | 13.6 µM (active)
O=[N+]([O-])/N=C1\NCCN1Cc1ccc(Cl)nc1 | inactive | inactive | inactive | 
O=C(O)C(F)(F)C(F)(F)C(F)(F)C(F)(F)C(F)(F)C(F)(F)C(F)(F)F | inactive |  |  | 
Clc1ccccc1-c1nnc(-c2ccccc2Cl)nn1 | inactive | inactive |  | 
OCCOc1ccccc1 | inactive | inactive |  | 
CNC(=O)Oc1ccccc1OC(C)C | inactive | inactive |  | 
CC(C)(C)C(O)/C(=C\c1ccc(Cl)cc1Cl)n1cncn1 (configuration not stated) | inactive |  |  | 86.7 µM (active)
